# Test results from PubChem BioAssay.
# Where “and” joins values, the source holds several entries; their conditions need not be identical. Equal values may be shown once. Calls of active or inactive are those of the source.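 The calls were made as follows, unless noted: active = compounds whose cell count with miR-34 switched on is under 0.7 times the count with it off; inactive = the rest.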
# Key:
# [1] = stimulators of nuclear beta-catenin in C2C12, primary screen, imaging, WNT3A-conditioned medium, mouse C2C12, NPC library (AID 1117326; in the data active = nuclear beta-catenin stimulation mostly above about 4.2%, no sharp cut-off; inactive = mostly below about 10%; also: reference of the scale not given here); conditions: stronger effect = higher value
# [2] = stimulators of insulin release from INS-1E, primary screen, cell-based, 5 mM glucose, NPC library (AID 1117329;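 active = compound raises insulin release from rat beta cells at 5 mM glucose, no numeric limit stated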; also: reference of the scale not given here); conditions: rat INS-1E insulin secretion, at 10 µM, stronger effect = higher value
# [3] = growth inhibition of GSK3B-pretreated HCT116 cells – cell-based, CellTiter-Glo, 0.2 to 20 µM (AID 1117336;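 active = compounds lowering colon cancer cell viability after pretreatment blocking the GSK3B kinase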); conditions: HCT116 viability after GSK3B inhibitor, at 20 µM, stronger effect = higher value
# [4] = inhibition of endothelial tube formation, primary screen, imaging, VEGF stimulated, CD31 staining, tube area, NPC library (AID 1117340;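 active = compound that reduces growth-factor-driven endothelial tube area in a mixed cell culture, no cutoff stated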); conditions: VEGF-stimulated ADSC/ECFC co-culture, at 10 µM, stronger effect = higher value
# [5] = glucagon-like peptide 1 release enhancers, primary assay, NCI-H716 cell line, NPC library (AID 1117341;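 active = compound raises GLP1 secretion from the human gut endocrine cells, with no numeric limit stated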; also: reference of the scale not given here); conditions: NCI-H716 cells, at 10 µM, stronger effect = higher value
# [6] = HCT116 colon cancer cell growth inhibition, primary screen, CellTiter-Glo luminescence, NPC library (AID 1117342;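 active = compounds that lower survival of HCT116 colon cancer cells in the luminescence readout, no numeric limit stated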); conditions: at 20 µM (top of the series)
# [7] = CellTiter-Glo luminescent readout of SW480 viability loss, NPC library primary (AID 1117343;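 active = compounds that lower viability of the colon cancer cells in the luminescence readout, with no numeric limit stated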); conditions: CellTiter-Glo luminescence; at 20 µM (top of the series) unless noted
# [8] = decreased DLD-1 cellular survival, CellTiter-Glo luminescent readout, NPC compound collection, primary HTS (AID 1117346;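 active = compounds that lower survival of DLD-1 colon cancer cells in the luminescence readout, no cutoff given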); conditions: DLD-1 viability, CellTiter-Glo luminescence; at 20 µM (top of the series)
# [9] = sensitizers of A549 cells to miR-34 induction, primary screen, imaging, A549 dox-inducible miR-34, nuclei and caspase counts (AID 1347080); conditions: A549 miR-34 inducible, Hoechst nuclei count, 48 h
# [10] = phospholipid biosynthesis inhibitors in animal cells, primary screen, cell-based, LOPAC library, screen 4 (AID 1347384; call rule not given here); conditions: phospholipid biosynthesis inhibition screen, at 10 µM
# [11] = viability rescue of complex I mutant cybrids, primary screen, cell-based, galactose medium, ATP luminescence (AID 1645843;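 active = z-score of at least 1.8 in each of two replicates, scored against plate mean and spread of sample wells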;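 also: positive z means more ATP and so rescue of galactose-driven cybrid death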); conditions: complex I mutant cybrid cells, 72 h, stronger effect = higher value
# [12] = liver-stage malaria parasite growth inhibition, primary screen, cell-based, HepG2, luciferase luminescence, HepG2 viability (AID 624349; in the data active = parasite load remaining mostly below about 12%, no sharp cut-off; inactive = mostly above about 10%;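 also: 100% = mean of DMSO negative control wells on the same plate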); conditions: P. berghei liver stage in HepG2, luciferase luminescence, concentration not given here; parasite load remaining: stronger effect = lower value; viability: measured here: HepG2 viability without parasites
# [13] = survival rescue of mitochondrial mutant cells in low glucose, primary screen, MELAS cybrids, Rieske KO mouse fibroblasts, CellTiter-Glo (AID 1508586;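 active = mean z-score across replicates of 1.96 or higher in either the MELAS or the Rieske mutant cell line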;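 also: z relative to plate mean and SD of compound and empty wells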)
# [14] = stronger effect = lower value, cell number ratio, induced over uninduced
# [15] = measured here: relative caspase fold change +Dox/-Dox
# [16] = measured here: total cells with miR-34 induction, stronger effect = lower value
# [17] = measured here: total cells without miR-34 induction
# [18] = MELAS cybrid survival, CellTiter-Glo 48 h, stronger effect = higher value
# [19] = Rieske KO mouse fibroblast survival, CellTiter-Glo 72 h
SMILES,nuclear beta-catenin stimulation ([1]; at 10 µM),"nuclear beta-catenin stimulation ([1]; stimulation, at 2 µM) [%]",insulin secretion stimulation [2],viability decrease [3],tube area decrease [4],GLP1 secretion stimulation [5],inhibition of viability [6],viability decrease (inhibition) [7],viability decrease (inhibition) [8],"fold change [9, 14]","fold change [9, 15]","cell count [9, 16]","cell count [9, 17]",outcome [10],z-score [11],parasite load remaining [12],viability [12],"z-score [13, 18]","z-score [13, 19]"
COC(=O)[C@@H](N)Cc1ccc(O)c(O)c1,6.9% (inactive),0,-2.6% (inactive),22% (inactive),1.4% (inactive),5.5% (inactive),8.3% (inactive),64.7% (active),15.2% (inactive),0.967 (inactive),1.36,9830,10200,inactive,-1.02 (inactive),,,,
CC(=O)[C@@]1(O)CC[C@H]2[C@@H]3CCC4=CC(=O)CC[C@]4(C)[C@H]3CC[C@@]21C,1.2% (inactive),2.3,0.95% (inactive),14.3% (inactive),-5.3% (inactive),2% (inactive),20.1% (inactive),10.2% (inactive),-4.1% (inactive),0.967 (inactive) and 0.853 (inactive),1.72 and 1.68,8400 and 8890,8690 and 10400,inactive,-0.055 (inactive) and -1.24 (inactive),0.96% (inactive),66%,-0.428 (inactive),0.151
COC(=O)C1=C(C#N)NC(C)=C(C(=O)OC(C)C)C1c1cccc([N+](=O)[O-])c1 (stereo not given),-1.3% (inactive),2.3,-0.1% (inactive),9.8% (inactive),9.9% (inactive),-3.9% (inactive),56.2% (active),65.8% (active),29.6% (active),0.976 (inactive),0.643,7820,8010,,,,,-0.465 (inactive) and 0.607 (inactive),0.162 and 0.638
Nc1c(CC(=O)O)cccc1C(=O)c1ccc(Br)cc1,-0.1% (inactive),0.4,1.4% (inactive),52.4% (active),-4.7% (inactive),0.3% (inactive),-13.5% (inactive),37.9% (inactive),82.5% (active),0.937 (inactive),1.05,8540,9120,,,,,-0.257 (inactive),-0.191
O=C(O)CP(=O)(O)O,4.8% (inactive),3.8,0.7% (inactive),-14.8% (inactive),-4.7% (inactive),0.3% (inactive),-1.37% (inactive),10.9% (inactive),-7.2% (inactive),0.969 (inactive),1.06,9620,9930,inactive,1.15 (inactive),,,,
CC(=O)Oc1cc(C(F)(F)F)ccc1C(=O)O,-0.6% (inactive),-0.8,2.8% (inactive),-12.2% (inactive),-1.7% (inactive),-6.4% (inactive),16.4% (inactive),8.4% (inactive),5.4% (inactive),0.83 (inactive) and 0.986 (inactive),1.45 and 0.716,8780 and 8310,10600 and 8430,inactive,,140% (inactive) and 78.8% (inactive),117% and 74.8%,-0.0694 (inactive) and 0.0403 (inactive),-0.153 and -0.0623
CCn1c(=O)c2c(nc(C=Cc3ccc(OC)c(OC)c3)n2C)n(CC)c1=O,-0.2% (inactive),-0.6,-0.7% (inactive),-2.3% (inactive),14.4% (inactive),-3% (inactive),-3.5% (inactive),4.6% (inactive),-22% (inactive),0.891 (inactive),0.866,8640,9700,,,,,0.103 (inactive),0.0933
NC(N)=NCCC[C@H](N)C(=O)O,-0.2% (inactive),2.5,0.9% (active),2.3% (inactive),-23.7% (inactive),2.9% (inactive),-16.4% (inactive),8.2% (inactive),0% (inactive),0.976 (inactive),1.65,10400,10700,inactive,0.285 (inactive),,,,
C[C@]12CCC(=O)C=C1CC[C@@H]1[C@@H]2CC[C@@]2(C)[C@H]1CC[C@]2(O)C(=O)CO,0.3% (inactive),-0.1,-1.7% (inactive),-3.9% (inactive),5.4% (inactive),1.1% (inactive),25.1% (inactive),12.3% (inactive),-6.8% (inactive),1 (inactive),0.913,8610,8590,inactive,0.435 (inactive),,,,
CSc1ccc(C(=O)c2[nH]c(=O)[nH]c2C)cc1,0.3% (inactive),0.1,1.4% (inactive),-6.3% (inactive),-15.1% (inactive),0.1% (inactive),-7% (inactive),29% (inactive),9.15% (inactive),0.968 (inactive),1.32,8650,8940,inactive,0.31 (inactive),,,,
OCCN1CCN(CC/C=C2/c3ccccc3Sc3ccc(C(F)(F)F)cc32)CC1,-1.3% (inactive),14.5,10.7% (inactive),120% (active),88.3% (active),69.1% (active),126% (active),167% (active),102% (active),1.1 (inactive),1.38,6940,6310,inactive,-1.04 (inactive),69.9% (inactive),81%,,
CC(=O)OCC(=O)[C@@]1(OC(C)=O)[C@@H](C)C[C@H]2[C@@H]3C[C@H](F)C4=CC(=O)C=C[C@]4(C)[C@@]3(F)[C@@H](O)C[C@@]21C,2.1% (inactive),0.9,15.2% (inactive),4% (inactive),-8.8% (inactive),1.7% (inactive),17.6% (inactive),16.6% (inactive),7.1% (inactive),0.811 (inactive),1.36,7160,8820,,,91.6% (inactive) and 91.1% (inactive),118% and 76.3%,-0.532 (inactive),-0.0519
COc1ccc(-c2cc(=S)ss2)cc1,-1.5% (inactive),-0.3,3.1% (inactive),11.9% (inactive),-0.7% (inactive),-6.2% (inactive),27.2% (inactive),22.2% (inactive),11% (inactive),0.899 (inactive),1.14,8880,9880,,0.675 (inactive),61.1% (inactive),107%,0.776 (inactive) and 0.734 (inactive),0.201 and 0.472
Cc1ccc(Nc2c(F)cccc2Cl)c(CC(=O)O)c1,1% (inactive),3.4,-0.3% (inactive),0.4% (inactive),-20.6% (active),3.1% (inactive),-25.8% (inactive),-2.2% (inactive),-9.1% (inactive),0.931 (inactive),0.932 and 0.672,8200 and 8630,8810 and 9270,,,,,-0.194 (inactive),0.00857
Cc1ccc(Cl)c(OCC(O)CNC(C)(C)C)c1 (stereo not given),0.2% (inactive),0.1,1% (inactive),-43.6% (inactive),-6.8% (inactive),0% (inactive),-1.43% (inactive),-8.9% (inactive),-15.9% (inactive),0.861 (inactive),0.19,8600,9990,,0.405 (inactive),,,0.548 (inactive),-0.195
